Among all 48,000 compounds or so, about 13,000 (27%) showed an effect of 50% or more. The list shows a part of the results.
The compounds below were run on Wolbachia pipientis (assay: Anti-Wolbachia Cell-Based Screen). Conditions: 5 µM.
Assay type: functional
Parameters: scale not given: in the data most compounds retested in dose-response had high values

SMILES	Percent Effect
CC(C)NC(=O)[C@H]1C[C@@H]2[C@@H](C1)OCCN2Cc1cccs1.O=C(O)C(F)(F)F	-8.796%
COCc1ncn2c1CN(C(=O)c1ccc[nH]1)CC2	111%
COc1ccc(C2(C(=O)NCc3c(C)ncc4c3CCNC4)CC2)cc1	-10.04%
O=C(Cc1ccccn1)N1CCC2(CC1)CN(c1ncccn1)CCO2.O=C(O)C(F)(F)F.O=C(O)C(F)(F)F	8.931%
Fc1ccccc1Cc1noc(CN2CCCC(CN3CCCC3)C2)n1 (stereo not given)	-1.357%
COc1cc(C)ccc1OCCC(=O)N1CCCC1Cn1cccn1 (stereo not given)	6.133%
CCCC(C)NC(=O)CCN1C(=O)CCc2cc(F)ccc21 (stereo not given)	-15.19%
COCCCN1C(=O)CC[C@H]2CN(c3cc(C(N)=O)ccn3)CC[C@H]21	-7.921%
c1cnn(CC2CN(Cc3csc(-c4ccsc4)n3)CCO2)c1 (stereo not given)	-6.772%
Cc1cc(Nc2cnccn2)nc(C2CCCN(CCO)C2)n1 (stereo not given)	125%
O=C(COC1CCCC1)NC(C(=O)Nc1cc[nH]n1)c1ccccc1 (stereo not given)	-15.76%
Cc1noc([C@H]2CC[C@@H]3[C@@H](CCN3c3ncccn3)O2)n1	101.9%
Cc1noc(C)c1CC(=O)N1CCCC(Cn2ccnc2C)C1 (stereo not given)	108.2%
Cc1ccc(NC2CCCN(C3Cc4ccccc4C3)C2)nn1 (stereo not given)	-17.09%
CCOCC1C[C@@H]2OCCN(C(=O)c3ccc[nH]3)[C@H]2C1 (stereo not given in full)	-14%
CC(SCCS(C)(=O)=O)c1nc(Cc2ccc(F)cc2)no1 (stereo not given)	-13.13%
Cc1ccc(-c2n[nH]cc2CNCC2CCN(CC(F)(F)F)C2)o1.Cl (stereo not given)	-7.389%
COCC(=O)N1CCC(c2cc(C(F)(F)F)n3ccnc3n2)CC1	-3.76%
O=C(c1cnc(COc2ccccc2)nc1O)N1CCC(F)(F)CC1	10.39%
CC(C)NC1CCc2c(ccc(=O)n2CCN2CCOCC2)C1.O=C(O)C(F)(F)F.O=C(O)C(F)(F)F (stereo not given)	1.575%
Cc1noc(CCNC(=O)c2ccc(Br)c(S(=O)(=O)N(C)C)c2)n1	13.21%
N[C@@H]1CCN(Cc2ccccc2CS(=O)(=O)c2ccccc2)C[C@H]1O	-11.48%

SMILES	Percent Effect
Cc1nc(CC(=O)N2CCC[C@H]2c2nc(C(C)C)no2)cs1	-12.82%
O=C(CNC(=O)c1ccc(Cl)cc1)Nc1nccs1	62.52%
COc1cc(C(=O)NCCCc2ccccc2)on1	-0.8212%
CC(C)c1nc(CN2CCN(CC3CCCO3)CC2)cs1 (stereo not given)	2.342%
CCOc1ccnc(N2CCN(C(=O)c3cc(Cl)c[nH]3)CC2)n1	-0.9133%
Cc1cc(C(=O)N2CCN(C(=O)CC(C)C)[C@@H]3CS(=O)(=O)C[C@@H]32)no1	-7.208%
COc1ccc(C(=O)NC2COc3ccccc3C2)cc1OCC(=O)O (stereo not given)	-8.358%
COCC(NC(=O)c1cc[nH]n1)c1cccc(C(F)(F)F)c1 (stereo not given)	-1.057%
CC(=O)N1CCO[C@@H]2CN(C(=O)c3ccc4ccccc4c3)CC[C@@H]2C1	3.224%
O=C(c1ccc(Cl)cc1)N1CC2(CCNC2)OCc2ccccc21 (stereo not given)	113.7%
CN(CCc1nc2cc(Cl)ccc2[nH]1)C(=O)c1ncn[nH]1	8.261%
CC(C)N(CCNc1nc(C2CCCC2)nc2c1cnn2C)C(C)C	-18.52%
CC(C)Cc1noc(CN2CCOCC2)n1	-2.166%
CCc1ccc2nc(C)cc(C(=O)N[C@@H]3CCCNC3)c2c1	-27.02%
COc1cccc2c1ccn2CC(=O)Nc1nc[nH]n1	91.25%
CS(=O)(=O)N1CC2(CCN(CC3CCCCC3)CC2)Cc2ccccc21	144%
CCC(=O)N(C)C1CCN(Cc2ncc(C)c(OC)c2C)CC1	9.191%
CC(C)=CCN1CCN(CCCc2ccccc2)[C@H]2CS(=O)(=O)C[C@H]21	-6.821%
O=C(NC1CC1)N1Cc2[nH]nc(COCC3CC3)c2C1	-7.793%
Cc1cnn(CC2CCCN2C(=O)CCc2nc3ccccc3[nH]2)c1 (stereo not given)	1.047%
CC(C)c1nc(-c2cc(C(=O)O)c3ccccn23)cs1	13.08%
CCCNC(=O)c1ccc(S(=O)(=O)NCC2(COC)CCCC2)cc1	10.08%

SMILES	Percent Effect
Cc1ccoc1C(=O)NCCOc1ccc(C(F)(F)F)cn1	-4.463%
COc1cccc(CC(=O)N2CC[C@@H]3[C@H](CC2)N(C)CCS3(=O)=O)c1.O=C(O)C(F)(F)F	107.9%
CN(CC(=O)N(C)C1CCCCC1)Cc1nc2ccccc2c(=O)[nH]1	-1.325%
Clc1ccc(C2(NCc3noc(C4CC4)n3)CCC2)cc1	3.298%
Cc1cc(N2CCC3(CCCN(CCO)C3=O)C2)nc2ccccc12 (stereo not given)	93.99%
COCCN(C(=O)c1cnccn1)c1nc2c(s1)CCc1c-2cnn1C	99.99%
COc1ccc(C(=O)N2CCN3C(=O)CNC(=O)[C@@H]3C2)cc1	-1.212%
CS(=O)(=O)c1snnc1C1CCCN(Cc2ccncc2)C1 (stereo not given)	95.13%
CC(=O)c1c[nH]c(C(=O)N2CCN(C(C(N)=O)c3ccccc3)CC2)c1 (stereo not given)	-4.109%
Cc1noc(CCNS(=O)(=O)N2CCCC2c2ccc(C)o2)n1 (stereo not given)	4.735%
Cc1oc(CNC(=O)Cc2cccc(OC(F)F)c2)cc1C(=O)O	1.075%
CS(=O)(=O)NCc1cc2n(n1)CCCN(Cc1cccc(C#N)c1)C2	3.455%
CC(=O)Nc1ccc(CN2CCCC(c3cc4ncccc4[nH]3)C2)cc1 (stereo not given)	130.8%
CCOCC1CN(CCc2ccccc2)Cc2c1cnn2C (stereo not given)	9.007%
CCc1[nH]c2c(CNC(=O)C3CCC(=O)NC3)cc(C)cc2c1C (stereo not given)	-3.367%
Cc1ccc(S(=O)(=O)N2CCCC3(CCCN3S(C)(=O)=O)C2)cc1F (stereo not given)	98%
CCOC(=O)[C@]12CCCN(Cc3nccs3)C[C@H]1CN(CC(C)C)C2.O=C(O)C(F)(F)F.O=C(O)C(F)(F)F	11.11%
CC(C)c1cnc(CN(C)C2CCN(CCn3cc(C#N)cn3)C2)o1 (stereo not given)	95.34%
CCc1c(C(=O)O)nnn1-c1ccc(C)cc1C	82.86%
CC(C)N(C)S(=O)(=O)N(C)Cc1cnn(Cc2ccccc2)c1	-14.36%
O=S(=O)(C1CC1)N1CCn2c(Cn3cncn3)cnc2C1	13.19%
COc1ncccc1-c1cc(C(N)=O)ccn1	12.1%

SMILES	Percent Effect
Cn1cc(Cl)c(C(=O)N2CCC(N3CCc4ccccc4C3)CC2)n1	3.443%
Cc1cc(F)ccc1N1CCC(N2C[C@@H](C)[C@@](C)(O)C2)CC1	-24.61%
COCC(=O)N1CCC2(CCc3ccc(F)cc32)CC1.Cl	-16.21%
O=C1NCCN2CCN(C(=O)NCCc3ccccc3)CC12 (stereo not given)	-9.412%
CCC1CCCCN1Cc1ncc(C(C)(C)C)o1 (stereo not given)	88.88%
CN(Cc1ccccc1)CC1CC2(CO1)CN(Cc1cnn(C)c1)C2 (stereo not given)	-2.148%
COCC(NC(=O)c1cn2ccsc2n1)c1ccnn1C (stereo not given)	103.8%
CCCNC(=O)CCNC(=O)N1CCc2c(F)ccc(F)c2C1	-1.074%
Cc1cc(C(=O)N2CCC(CCn3cccn3)CC2)c(C)o1	-7.806%
Cc1nn(C)c(N(C)C)c1CNCc1cccnc1N(C)C	64.69%
O=C(O)C(F)(F)F.O=C(O)C(F)(F)F.c1csc(CN2Cc3nc(CN4CCCC4)oc3C2)c1	109.9%
c1nc(CSc2nnc(C3CC3)s2)cs1	-11.09%
CC(C)=CCN1C[C@H]2CC[C@@H]1CN(C(=O)CCc1n[nH]c(C)n1)C2	-19.43%
Cc1cc(C)c2[nH]c(=O)c(CN3CCC(O)(CN(C)C)C3)cc2c1 (stereo not given)	-2.791%
COCC1CN(C(=O)COc2ccccc2)Cc2cn(C)nc21.O=C(O)C(F)(F)F (stereo not given)	-8.714%
Cc1ccc(CNC(=O)CN2CCCC(Cn3cncn3)C2)s1 (stereo not given)	2.763%
CC(C)Cc1noc(CN2CCC(C(=O)NCC3CCCO3)CC2)n1 (stereo not given)	11.96%
CC(C)(C(=O)NCC1CC1)c1ccccc1F	-12.8%
Cc1ccc(NC(=O)C(C)N2CCCN(c3nccs3)CC2)c(C)c1 (stereo not given)	-5.233%
N#Cc1ccsc1N1CCC(Sc2ncc[nH]2)C1=O (stereo not given)	95.53%
CC(C)(C)c1cc(C(=O)NCCn2nc3ccccn3c2=O)[nH]n1	15.5%
CCCN1CCc2nc(SCc3ccccc3)[nH]c(=O)c2C1	19.11%

SMILES	Percent Effect
CN(C)S(=O)(=O)c1ccc(CNC(=O)C2CC(=O)N(C(C)(C)C)C2)cc1 (stereo not given)	129.4%
Cc1cccc(C(=O)N2CCCN(Cc3cscn3)CC2)c1	101.4%
CN1CCN(C(=O)Cc2ccsc2)Cc2cccnc21.O=C(O)C(F)(F)F	-3.335%
CCOC1CCCN(C(=O)c2ccccc2NCc2cccnc2)C1 (stereo not given)	55.92%
CC(NC(=O)CCc1cccs1)c1nnc2n1CCCCC2 (stereo not given)	108.8%
COCC1N(S(=O)(=O)c2cn(C)cn2)[C@H]2CC[C@]1(O)CC2 (stereo not given in full)	116.2%
COc1ncnc(N)c1CNCC(C)SC (stereo not given)	4.865%
COCC1c2nnn(C)c2CCN1C(=O)COc1ccccc1C (stereo not given)	112%
COCCc1noc(Cn2ccc3ccccc3c2=O)n1	-26.03%
CC(=O)N1C[C@H]2CNC[C@@]2(C(=O)NCCOc2ccccc2F)C1	-24.48%
CNc1cc(C2CCCN(C(=O)c3ccc(=O)[nH]n3)C2)ccn1 (stereo not given)	169.1%
Cn1cccc1C(=O)NCc1cnc2n1CCN(c1ccccn1)C2	-1.189%
NC(=O)C1CCCN1Cc1nccn1CC(F)(F)F (stereo not given)	-2.704%
CS(=O)(=O)NCCNC(=O)c1cnc(-c2ccccc2)nc1	5.162%
N#CCSCCCN1CCN(C(=O)C2CCCC2)CC1	-2.265%
Cn1ccnc1C(O)c1ccccc1N1CCN(Cc2ccsc2)CC1 (stereo not given)	129.7%
COc1cccc(CN2CCC3(CCN(c4ncc(F)cn4)CC3)C2)c1.O=C(O)C(F)(F)F	-1.729%
Cc1ccn(CCC(=O)NCCc2ccco2)n1	109.8%
O=C(NCC1CCCOC1)c1ccc(-c2cccs2)[nH]c1=O (stereo not given)	1.044%
CCc1nc(Cn2nc(C3CCNCC3)n(-c3ccccc3)c2=O)cs1	10.87%
CCn1cnnc1C1CCN(C(=O)CC(C)n2cccc2)CC1 (stereo not given)	-3.98%
c1ccc(OCCN2CCC(c3nnc(-c4cccnc4)o3)CC2)cc1	108.1%

From ChEMBL document CHEMBL3988442, “University of Dundee, Small-Polar-MMV Screening Library” (2021)
